# According to PubChem BioAssay (NCI):
# Values joined by “and” are separate entries in the source; they are usually repeats but may differ in a detail not shown here. Equal values may be shown once. This is part of a sample that, as a whole, favours compounds with a hit. Of some 83,000 tested, about 20% had one in any assay.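 Cells were grown in 96-well plates and exposed to the test compound at a single concentration for 48 hours; results are reported as percent growth, with values below 10 considered active.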 Active and inactive are the calls of the source.
# Tested on: HCC-2998 colon
# Assay: NCI-60 one-dose screen, 48 h (100 = growth as untreated, 0 = no growth, -100 = all killed)
# Details: 1 µM
# Method: Growth inhibition of the HCC-2998 human tumor cell line is measured as a screen for anti-cancer activity. Cells are grown in 96 well plates and exposed to the test compound for 48 hours. Compounds are tested at a single concentration, which is 10^-5 M for most compounds. The reported endpoint is percent growth (GI% or GIPRCNT), where numbers from 0 - 100% represent growth inhibition, and numbers from -100% - 0 represent cell death. For example, a value of 40 represents 60% growth inhibition. A value of 0 means no net growth occurred over the course of the experiment. A value of -40 indicates 40% of cells at the beginning of the experiment died by the end of the experiment. A value of -100 means all cells are dead at the end of the experiment.
# NCI-60 Human Tumor Cell Lines Screen was performed using the standard one-dose NCI protocol, which is described in more detail at https://dtp.cancer.gov/discovery_development/nci-60/default.htm.
# Compounds with GIPRCNT values below 10 were considered active. Activity score was based on GIPRCNT using the following formula: […]
# Score is 0 for GIPRCNT values of 100 or above, 50 for GIPRCNT values of 0, and 100 for GIPRCNT values of -100.
row,Compound,growth
1,CNC(=O)c1cc(Oc2ccc(CC(=O)Nc3cc(C(C)(C)C)nn3C)cc2)ccn1,107% (inactive)

# Same assay, conditions: 10 µM
row,Compound,growth
1,CCc1ccccc1-n1c(N)c(C#N)c(-c2ccc(OC)c(OC)c2)c(C#N)c1=O,122% (inactive)
2,CNC(=O)c1cc(Oc2ccc(CC(=O)Nc3cc(C(C)(C)C)nn3C)cc2)ccn1,75.3% (inactive)

# Same assay, conditions: 10 µM unless noted
row,Compound,growth
1,Cc1nn(-c2ccccc2)nc1C(=O)Nc1ccccc1C(=O)NCC1CC1,102% (inactive) and 116% (inactive)
2,CC(=O)NC(Cc1ccccc1)C(=O)Oc1ccc2ccccc2c1 (stereo not given),105% (inactive) and 97% (inactive)
3,O=C1c2ccccc2C(=O)c2c(NCCNCCO)ccc(NCCNCCO)c21,36.6% (inactive) and 41.1% (inactive)
4,NS(=O)(=O)c1cc2c(cc1Cl)NC(C(Cl)Cl)NS2(=O)=O (stereo not given),111% (inactive)
5,CC(C)CNC(=O)c1ccccc1C(=O)NC1(C(=O)NCC(C)C)CCCC1,101% (inactive) and 103% (inactive)
6,Cc1ccc(S(=O)(=O)Nc2nc3ccccc3nc2Nc2ccc3nsnc3c2)cc1,42.1% (inactive)
7,COc1cc(/C=N/Nc2nc3c([nH]2)c(=O)n(C)c(=O)n3C)ccc1O,102% (inactive) and 124% (inactive)
8,CCN(CC)CCCC(CNc1ccnc2cc(Cl)ccc12)c1ccc(Cl)cc1 (stereo not given),-76.8% (active) and -93.6% (active)
9,Cn1c(=O)c2[nH]c(CCCCCCCCc3nc4ccccc4[nH]3)nc2n(C)c1=O,59.2% (inactive) and 86.5% (inactive)
10,O=C1c2ccccc2C(=O)N1/N=C/c1ccc2c(c1)OCO2,116% (inactive)
11,NC(=O)NO,111% (inactive) and 73.1% (inactive)
12,CCN1CCN(CCNc2nccc(-c3c(-c4cccc(O)c4)nc4sccn34)n2)S1(=O)=O,111% (inactive) and 97.1% (inactive)
13,CCNC(=O)Nc1ccc(-c2nc3c(c(N4CCOC[C@@H]4C)n2)CCN(C2COC2)C3)cc1,50% (inactive)
14,Oc1c(CN2CCCCC2)ccc2cccnc12,96.5% (inactive) and 59.7% (inactive)
15,CN1CCN(c2ccc3nc(-c4c(N)c5c(F)cccc5[nH]c4=O)[nH]c3c2)CC1,38.2% (inactive) and 44.8% (inactive)
16,Cc1cc(=O)[nH]c(O)c1C#N,101% (inactive) and 100% (inactive)
17,CC(=O)Nc1cc(S(=O)(=O)O)cc2cc(S(=O)(=O)O)c(N=Nc3ccccc3)c(O)c12,99.6% (inactive) and 99.1% (inactive)
18,Cc1cccc(/C=C\C(=O)c2ccc(Cl)cc2)c1,95% (inactive) and 98.2% (inactive)

row,Compound,growth
1,O=C(O)C1(C(=O)O)CCC1.[NH2-].[NH2-].[Pt+2],97.2% (inactive) and 118% (inactive)
2,CN(Cc1ccccc1)Cc1ccccc1,99.4% (inactive)
3,Oc1ccccc1C=NCC1CCC(CN=Cc2ccccc2O)CC1 (stereo not given),101% (inactive)
4,N#C/C(=C1C=C/C(=N/O)C(Br)=C/1)c1ccccc1,58.3% (inactive)
5,CC1=CCC2CC1C2(C)C (stereo not given),42.3% (inactive)
6,O=[N+]([O-])c1ccc(-n2[nH]nnc2=S)cc1,101% (inactive)
7,O=[N+]([O-])c1ccc2nc3c4ccccc4c4ccccc4c3nc2c1,89.8% (inactive)
8,CCOc1ccc2nc3cc(N)ccc3c(N)c2c1,45.3% (inactive) and 46.1% (inactive)
9,COc1cc2c(c(OC)c1OC)-c1ccc(OC)c(=O)cc1[C@@H](NC(C)=O)CC2,3.25% (active) and 13.4% (inactive) and -59% (active)
10,CC1CCCc2sc3nc(NNC(=O)c4cnccn4)n(-c4ccccc4)c(=O)c3c21 (stereo not given),34.2% (inactive) and 40.9% (inactive)
11,CC(O)(CC(=O)CC(=O)c1ccccc1)c1ccccc1 (stereo not given),101% (inactive) and 92.8% (inactive)
12,CCCCCCCCCCCCCCCc1cc(O)ccc1N,96.4% (inactive) and 101% (inactive)
13,COc1cc(NS(C)(=O)=O)ccc1Nc1c2ccccc2nc2c(C)cccc12,-60.5% (active) and -6.07% (active)
14,O=S1(=O)CC(Br)C(Br)C1 (stereo not given),102% (inactive) and 117% (inactive)
15,Nc1ccccc1Nc1ccccc1,98.7% (inactive) and 96.4% (inactive)
16,OC(COc1cccc2ccccc12)CN1CCN(c2ccc(Cl)cc2)CC1 (stereo not given),94.2% (inactive)
17,O[C@H](c1cc(C(F)(F)F)nc2c(C(F)(F)F)cccc12)[C@@H]1CCCCN1,74.5% (inactive) and 54.9% (inactive)

# Same assay, conditions: 30 µM
row,Compound,growth
1,CNC(=O)c1cc(Oc2ccc(CC(=O)Nc3cc(C(C)(C)C)nn3C)cc2)ccn1,101% (inactive)

# Same assay, conditions: 100 µM
row,Compound,growth
1,CCc1ccccc1-n1c(N)c(C#N)c(-c2ccc(OC)c(OC)c2)c(C#N)c1=O,79.6% (inactive)
